Measured values taken from PubChem BioAssay AID1159580 (chemical genetic matrix, 2015).
Hit rate of the full screen: of about 5,500 compounds, about 2,000 (36%) were called active. Not shown: some 18% with an inconclusive outcome. Cut-off read from the data, not from the text of the source: active = normalized growth mostly below about 0.91 (no sharp cut-off); inconclusive = no clear call, values can overlap the other calls; inactive = mostly above about 0.92. The list shows a part of the results.

Test: chemical genetic growth profiling, strain panel (AID 1159580);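 note: tested at 20 µM; growth read once vehicle control cultures reached saturation at 30 °C; 1 = growth at the plate median or of vehicle wells; lower values mean less growth of the strain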
Conditions: S. cerevisiae deletion strains, growth OD
[1] = locus YAL040C, strain CLN3, active compounds read low
[2] = locus YER002W, strain NOP16, active compounds read low
[3] = locus YNL153C, strain GIM3, active compounds read low
[4] = locus YNL197C, strain WHI3, active compounds read low
[5] = locus YNL224C, strain SQS1, active compounds read low
[6] = locus YOR083W, strain WHI5 (second series), active compounds read low

Measured: normalized growth

O=C(CCCN1CCC(O)(c2cccc(C(F)(F)F)c2)CC1)c1ccc(F)cc1
active: locus YAL013W, strain DEP1, active compounds read low 0.832 | locus YDR363W, strain ESC2, active compounds read low 0.851 | locus YMR307W, strain GAS1, active compounds read low 0.818 | [5] 1.13 [resistant] | locus YNL322C, strain KRE1, active compounds read low 0.882
inactive: [1] 1.01 | locus YCL061C, strain MRC1 (second series), active compounds read low 0.974 | [2] 1.03 | locus YGR078C, strain PAC10, active compounds read low 0.985 | [3] 0.961 | [4] 1.05 | [6] 1.04

O=C1CC2(CCCC2)CC(=O)N1CCCCN1CCN(c2ncccn2)CC1
inactive: locus YAL021C, strain ccr4, active compounds read low 0.985 | locus YAL026C, strain drs2, active compounds read low 1.03 | locus YAL030W, strain snc1, active compounds read low 0.998 | [1] 0.987 | locus YBL061C, strain skt5, active compounds read low 0.995 | locus YBR009C, strain hhf1, active compounds read low 0.989 | locus YBR023C, strain chs3, active compounds read low 0.996 | locus YBR171W, strain sec66, active compounds read low 1.01 | locus YBR231C, strain swc5, active compounds read low 0.993 | locus YBR279W, strain paf1, active compounds read low 0.999 | locus YCL011C, strain gbp2, active compounds read low 1 | locus YCL016C, strain dcc1, active compounds read low 1 | locus YCL061C, strain MRC1, active compounds read low 0.998 | locus YCL069W, strain vba3, active compounds read low 1 | locus YCR088W, strain abp1, active compounds read low 1.01 | locus YDL005C, strain med2, active compounds read low 0.993 | locus YDL040C, strain nat1, active compounds read low 0.996 | locus YDR001C, strain nth1, active compounds read low 1.02 | locus YDR069C, strain doa4, active compounds read low 0.978 | locus YDR137W, strain rgp1, active compounds read low 0.984 | locus YDR159W, strain sac3, active compounds read low 0.985 | locus YDR195W, strain ref2 0.974 | locus YDR297W, strain sur2, active compounds read low 1 | locus YDR334W, strain swr1, active compounds read low 1.01 | locus YDR335W, strain msn5, active compounds read low 1 | locus YDR392W, strain spt3, active compounds read low 0.801 | locus YEL003W, strain gim4, active compounds read low 1.01 | locus YEL037C, strain rad23, active compounds read low 1.01 | locus YEL061C, strain CIN8 (second series), active compounds read low 1.01 | [2] 1.01 | locus YER015W, strain faa2, active compounds read low 0.998 | locus YER016W, strain bim1, active compounds read low 0.996 | locus YER111C, strain swi4, active compounds read low 1 | locus YER155C, strain BEM2 (second series), active compounds read low 1 | locus YFR010W, strain ubp6, active compounds read low 1.02 | locus YGL167C, strain pmr1, active compounds read low 0.991 | locus YGL173C, strain kem1, active compounds read low 1 | locus YGL227W, strain vid30, active compounds read low 1 | locus YGL240W, strain doc1, active compounds read low 0.978 | locus YGL253W, strain hxk2, active compounds read low 1.01 | locus YHR013C, strain ard1, active compounds read low 0.929 | locus YHR027C, strain rpn1, active compounds read low 1 | locus YHR030C, strain SLT2, active compounds read low 1.06 | locus YHR079C, strain IRE1, active compounds read low 1 | locus YHR142W, strain chs7, active compounds read low 1.02 | locus YJL092W, strain hpr5, active compounds read low 1.04 | locus YJL095W, strain BCK1 (second series), active compounds read low 0.995 | locus YJL095W, strain BCK1, active compounds read low 1 | locus YJL115W, strain asf1, active compounds read low 0.998 | locus YJL129C, strain trk1, active compounds read low 1.02 | locus YJL154C, strain vps35, active compounds read low 1 | locus YJL164C, strain tpk1, active compounds read low 0.986 | locus YJL166W, strain qcr8, active compounds read low 0.987 | locus YJL187C, strain SWE1, active compounds read low 0.996 | locus YJR066W, strain TOR1, active compounds read low 0.959 | locus YJR075W, strain HOC1, active compounds read low 0.978 | locus YKL160W, strain elf1, active compounds read low 0.986 | locus YKR026C, strain gcn3, active compounds read low 1.01 | locus YKR091W, strain srl3, active compounds read low 0.995 | locus YLL001W, strain dnm1, active compounds read low 0.983 | locus YLL026W, active compounds read low 0.987 | locus YLL041C, strain sdh2, active compounds read low 0.999 | locus YLR027C, strain aat2, active compounds read low 0.999 | locus YLR113W, strain HOG1, active compounds read low 1.04 | locus YLR221C, strain rsa3, active compounds read low 0.995 | locus YLR258W, strain gsy2, active compounds read low 0.977 | locus YLR262C, strain YPT6 (second series), active compounds read low 0.958 | locus YLR320W, strain mms22, active compounds read low 0.974 | locus YLR342W, strain FKS1, active compounds read low 1 | locus YLR357W, strain rsc2, active compounds read low 1.02 | locus YLR370C, strain arc18, active compounds read low 1.01 | locus YLR384C, strain iki3, active compounds read low 0.978 | locus YML120C, strain ndi1, active compounds read low 1 | locus YMR058W, strain fet3, active compounds read low 1 | locus YMR125W, strain sto1, active compounds read low 0.998 | locus YMR129W, active compounds read low 1.02 | locus YMR205C, strain PFK2, active compounds read low 0.994 | locus YMR231W, strain pep5, active compounds read low 0.992 | locus YNL071W, strain lat1, active compounds read low 0.999 | locus YNL128W, strain TEP1, active compounds read low 0.979 | [3] 0.996 | locus YNL175C, strain NOP13, active compounds read low 1.01 | locus YNL183C, strain NPR1, active compounds read low 0.96 | [4] 0.96 | locus YNL209W, strain ssb2, active compounds read low 0.986 | [5] 0.996 | locus YNL248C, strain rpa49, active compounds read low 1 | locus YNL322C, strain KRE1 (second series), active compounds read low 0.99 | locus YNR049C, strain mso1, active compounds read low 1.01 | locus YOR001W, strain rrp6, active compounds read low 0.988 | locus YOR070C, strain gyp1, active compounds read low 0.999 | locus YOR080W, strain dia2, active compounds read low 0.987 | [6] 1.01 | locus YOR083W, strain WHI5, active compounds read low 1.02 | locus YOR106W, strain vam3, active compounds read low 0.997 | locus YOR231W, strain MKK1, active compounds read low 1.01 | locus YOR265W, strain rbl2, active compounds read low 1 | locus YOR270C, strain vph1, active compounds read low 1.03 | locus YOR290C, strain snf2, active compounds read low 0.934 | locus YPL051W, strain arl3, active compounds read low 0.992 | locus YPL078C, strain atp4, active compounds read low 1 | locus YPL106C, strain sse1, active compounds read low 0.999 | locus YPL240C, strain hsp82, active compounds read low 1.01 | locus YPL241C, strain CIN2, active compounds read low 1 | locus YPL256C, strain CLN2, active compounds read low 0.999
